From PubChem BioAssay
D1 potentiator = Potentiators of Human D1 Dopamine Receptor: qHTS; 360,000 tested, 0.036% active; potentiation, % at 10 µM; AID 504651, 2011; D(1A) dopamine receptor (Homo sapiens), P21728; HEK293 TREx D1 cells, calcium flux, dopamine EC20 potentiation; in the data active means potentiation above about 30%; further: 0% is about no effect
D1 ag = Allosteric Agonists of the Human D1 Dopamine Receptor: qHTS; HEK293 T-REx D1 cells, calcium flux, agonist mode; activation, % at 2 µM; 360,000 tested, 1% active; AID 504660, 2011; further: 0% is about no effect
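Agonism was scored from calcium flux recorded over 180 s (1 read/s) after pintool compound addition, following a 10-cycle baseline. Cells were inducible force-coupled HEK293 TREx D1, plated overnight at 30 C and loaded with no-wash calcium dye.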
TRHR agonist = qHTS for Small Molecule Agonists and Allosteric Enhancers of Human TRH Receptor: Primary Screen for Agonists; activation, % at 2 µM; AID 493084, 2011; 360,000 tested, 0.18% active; TRHR cells, calcium flux fluo-8, FDSS agonist mode; further: 0% is about no effect
Target sequence (P34981 whole entry, looked up): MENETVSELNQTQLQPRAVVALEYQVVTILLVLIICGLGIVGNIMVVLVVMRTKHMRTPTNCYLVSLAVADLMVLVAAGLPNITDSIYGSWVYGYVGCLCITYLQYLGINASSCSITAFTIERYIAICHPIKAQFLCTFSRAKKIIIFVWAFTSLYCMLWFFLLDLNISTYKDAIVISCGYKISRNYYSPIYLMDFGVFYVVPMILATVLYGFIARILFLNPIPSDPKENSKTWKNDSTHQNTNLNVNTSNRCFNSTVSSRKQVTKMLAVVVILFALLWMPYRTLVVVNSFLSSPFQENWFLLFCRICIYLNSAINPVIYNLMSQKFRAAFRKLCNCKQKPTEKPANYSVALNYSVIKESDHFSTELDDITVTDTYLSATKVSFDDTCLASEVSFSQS
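Agonist-mode FDSS calcium read (Ex 480/Em 530, 1 s cycles) in 1536-well TRHR cells with fluo-8 dye, after 10-cycle baseline and 23 nL compound addition; TRH at EC20 (10 nM final) added afterwards for the enhancer phase.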
TRHR enhancer = qHTS for Small Molecule Agonists and Allosteric Enhancers of Human TRH Receptor: Primary Screen for Enhancers; enhancement, % at 2 µM; TRHR cells, fluo-8 calcium fluorescence, EC20 TRH enhancement; Thyrotropin-releasing hormone receptor (Homo sapiens), P34981; 360,000 tested, 0.66% active; in the data active means enhancement above about 30%; further: 0% is about no effect
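Enhancer read-out: after compound pinning and an initial kinetic agonist-mode read, an EC20 of TRH (10 nM final) was injected and fluo-8 calcium signal (Ex 480/Em 530) followed at 1 s/cycle for 100 cycles in TRHR-expressing cells.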
D1 antagonist = Antagonist of Human D 1 Dopamine Receptor: qHTS | HEK293 TREx D1 cells, calcium flux, dopamine EC80; active compounds read low | activity change, negative = inhibition, % at 10 µM | 360,000 tested, 3.2% active; in the data active means activity change below about -30%; further: on the % scale 0 is the no-effect control and ±100 the full control effect
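Kinetic fluorescence of a calcium dye serves as the read-out. D1-expressing Hek293 Trex cells, induced overnight at 30 C, are exposed to compound for 180 s before an EC80 dopamine addition, then read 180 s further.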
* = called active by the depositor; · = no result shown; ! = not confirmed by another sample. Most compounds without a hit are left out; they make up all but 4.6% or so of the library. Unless noted, no stated cut-off is given here; in the data, active means activation above about 30%; inactive means the rest.

SMILES	D1 potentiator	D1 ag	TRHR agonist	TRHR enhancer	D1 antagonist
CC(C)NS(=O)(=O)c1ccc(Oc2ncc(C(F)(F)F)cc2Cl)cc1	-7	22	1	-2	-26
Cc1cc(Cl)ccc1NC(=O)CCC(=O)N/N=C/c1cc([N+](=O)[O-])ccc1O	13	1	-2	-2	-9
N#CC(C#N)=C(N)CSc1cccc[n+]1[O-]	4	2	0	35*	6
C#CC[N+]1(CC#Cc2ccccc2)CCCC1	-2	-1	0	-5	-52*
Cc1cc(C=C2C(=O)c3ccccc3C2=O)c(C)n1-c1cccc(C(=O)O)c1	-2	8	9	4	-4
CCc1nc2ccc(C(=O)Nc3nnc(C)s3)cc2nc1CC	-8	3	0	1	-42*
Cc1nc2ccc([N+](=O)[O-])cc2c(=O)n1Cc1ccccc1Br	-9	5	-1	-2	-43*
CC(C)(C)C(=O)Cn1c(=O)n(-c2ccccc2)c(=O)c2c3c(sc21)CCC3	1	0	-2	3	3
CCOc1ccc(CCNC(=O)c2cnc3sc(N4CCCCCC4)nn3c2=O)cc1	-4	1	0	-8	7
Brc1ccc(-c2csc(NNC3=NCCCCC3)n2)cc1	6	0	-1	2	23
CCOc1cc(CNC(=O)c2ccc3nc(C(C)C)oc3c2)cc(OCC)c1OCC	4	1	-1	0	11
O=C(N/N=C/c1coc2ccccc2c1=O)c1ccccc1	-7	1	0	-1	-44*
COc1ccc(CNC(=O)c2cc3sccc3n2C)cc1	-1	0	0	5	-52*
C[N+](C)(C)CCCCCCC(=O)/C=N/O	-1	2	0	-4	4
CCn1c(CNc2cccc(Cl)c2)nnc1SCC(=O)OC1CCCCC1	-4	36*	-1	6	-43*
Cc1cc(N2CCN(C)CC2)nc2ccc(NC(=O)Nc3ccccc3Cl)cc12	-2	2	-1	-9	-3
Cc1ccc(N2C(=O)CCSC23C(=O)N(Cc2ccc(F)cc2)c2ccccc23)cc1 (stereo unspecified)	-2	1	-1	5	9
CCN1CCN(CCCNC(=O)c2cc3c(s2)-c2c(C)cccc2OC3)CC1	-8	5	0	-5	-7
CC1=CC(C)(C)NC(=S)N1c1ccc(C)cc1C	-5	4	-1	-5	-22
CCCNC(=O)CSc1ccc(S(=O)(=O)N2CCCCC2)cn1	-1	2	0	-1	-11
COc1ccccc1C(=O)NC(=S)Nc1ccc(Cc2ccncc2)cc1	39*	19	3	-6	48
O=S(=O)(NCc1ccccc1)c1ccc(-c2cnc(C3CC3)o2)cc1	-5	9	0	2	-38*!
Cc1ccc(C)c(N2CCN(C(=O)C3CCN(c4nc(-c5ccc(C(C)C)cc5)no4)CC3)CC2)c1	0	2	0	-13	0
Cc1noc(/C=C/N(C)C)c1S(=O)(=O)N1CCC(C(=O)Nc2ccc(Cl)cc2)CC1	-5	4	0	-5	-45*
CC(=O)C1=C(C)N(Cc2ccccc2)C(=O)N[C@H]1CCc1ccccc1	-3	16	0	2	-31*
SMILES	D1 potentiator	D1 ag	TRHR agonist	TRHR enhancer	D1 antagonist
C=CCNC(=O)CC(=O)N/N=C/c1ccccc1F	8	2	0	32*	-4
CCCn1c(=O)c(C(=O)NNC(=O)c2ccccc2Cl)c(O)c2ccccc21	-6	21	30*	-2	-19
Cc1ccc(-c2noc(CCC(=O)NCCN3CCN(Cc4ccccc4)CC3)n2)cc1	-7	13	0	-10	-20
CCS(=O)(=O)/N=C(\N)c1ccccc1	-4	1	0	2	27
CCn1c(CN2CCCCC2)nc2cc(NC(=O)COc3ccc(C(C)(C)C)cc3)ccc21	-1	4	1	1	-12
CCN(Cc1ccccc1)C(=O)CN1C(=O)NC(CC)(c2ccc(F)cc2)C1=O (stereo unspecified)	-15	6	0	31*	10
COc1ccc(C(C(=O)NCC2CCCO2)N(C(=O)Cn2nnc3ccccc32)c2ccc(NC(C)=O)cc2)c(OC)c1 (stereo unspecified)	-7	18	1	0	-67*
CC(C)CN(CC(C)C)C(=O)C1CCCN(S(=O)(=O)c2ccc3c(c2)oc(=O)n3C)C1 (stereo unspecified)	-1	1	-1	5	-31*
Cc1ccc2c(CN3CCN(C(=O)c4ccc(Br)cc4)CC3)cc(=O)oc2c1	-3	0	-1	1	12
COC(=O)c1c(SC)nc2ccccc2c1OCc1cc(C)ccc1C	-2	31*	-1	13	17
O=C(CSc1ccc(C(F)(F)F)cc1[N+](=O)[O-])Nc1ccccc1	-8	37*	-1	0	-13
Cc1ccnc(NC(=O)CCC(=O)N(CC(=O)NC2CCCCC2)c2cccc(C)c2C)c1	-4	1	0	-4	-42*
Cc1ccc2c(CC(=O)Nc3c(C(=O)c4ccc(C)c(F)c4)oc4ccccc34)coc2c1	1	4	-1	11	-5
C/C(=N\OCC(=O)N/N=C/c1ccccc1)c1cccs1	0	3	0	35*	3
CCOC(=O)C(Cc1ccccc1)C(=O)Nc1cccc(C)c1 (stereo unspecified)	6	-1	-1	31*	-3
CCn1c(=O)cc(SCC(=O)NCCc2ccc(OC)cc2OC)c2ccccc21	2	0	0	-5	-2
CCOC(=O)c1ccc(CN(Cc2ccc(Cl)cc2Cl)S(=O)(=O)c2ccc(F)c(C)c2)cc1	0	45*	4	-6	-32*
COc1ccccc1C(=O)Nc1ccc(C(=O)N2CCCC2)cc1	-10	-3	0	-4	-71*
CCOC(=O)c1c(C)c(C(=O)NCc2ccc(Cl)cc2)c(C)n1C	-5	1	0	35*	6
O=C(NNC(=O)c1ccccc1[N+](=O)[O-])c1ccc(NC(=O)c2ccccc2)cc1	-21	4	6	-2	-38*
Cc1ccccc1-c1nc(CS(=O)CC(=O)NCCc2ccc(Cl)cc2)c(C)o1 (stereo unspecified)	-11	34*!	0	17	-65*!
O=C(/C=C/c1ccc(Cl)cc1Cl)Nc1ccc(CN2CCOCC2)cc1	-7	25	1	0	-38*
